Data published in PubChem BioAssay (NCATS).
Results filed as inconclusive are left out. Entries that show only a call come without a potency. Unmarked numbers belong to inactive results. Activity calls are given as the source filed them. Calls follow the shape of the dose curve; as a rule, active = well fitted curve in the direction sought with a large enough effect; inconclusive = small, poorly fitted or top-dose-only effect, or another doubt; inactive = no such curve, though single readings can be large; an effect the other way counts as inactive or inconclusive.

Experiments:
[1] = target: Calcium and integrin-binding protein 1 (Homo sapiens) (UniProt Q99828); assay: Primary qHTS for Identification of Calcium Integrin Binding Protein 1 (CIB1) Competitor (AID 1508620);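 also: GST tagged CIB1 binding a fluorescein labelled alphaIIb integrin peptide tracer; top concentration of the series differs between compounds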
Summary of the method: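 CIB1-GST (1 uM final) and compound incubated 15 min at room temperature before adding FITC-alphaIIb peptide tracer (100 nM final). Competition for binding read by fluorescence polarization (ex 480, em 540) after another 15 min at room temperature.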

[2] = Primary qHTS for small molecule stabilizers of the endoplasmic reticulum resident proteome: Secreted ER Calcium Modulated Protein (SERCaMP) assay (AID 1508630)
Summary of the method: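 GLuc-SERCaMP-expressing SH-SY5Y cells, pretreated 16 h with compound, are challenged with thapsigargin to empty ER calcium stores; after 4 h, coelenterazine is added directly to the medium and luminescence is imaged.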

Calcium and integrin-binding protein 1 (Homo sapiens), sequence (Q99828 whole entry, looked up): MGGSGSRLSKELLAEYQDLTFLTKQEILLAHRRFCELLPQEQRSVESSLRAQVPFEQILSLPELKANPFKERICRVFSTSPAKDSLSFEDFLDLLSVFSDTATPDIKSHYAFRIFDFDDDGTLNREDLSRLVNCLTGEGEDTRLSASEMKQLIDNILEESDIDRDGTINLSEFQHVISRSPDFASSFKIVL

SMILES | Potency [1] | outcome [2]
CC(=O)OCC(=O)[C@@]12N=C(C)O[C@H]1C[C@H]1[C@@H]3CCC4=CC(=O)C=C[C@]4(C)[C@@H]3[C@@H](O)C[C@@]12C | inactive | inactive
CCc1cc(C(C)=NOCc2ccc(C3CCCCC3)c(C(F)(F)F)c2)ccc1CN1CC(C(=O)O)C1 | inactive | inactive
CCCCCN=C(N)NN=Cc1c[nH]c2ccc(OC)cc12 | inactive | inactive
O=C(O)C[C@H](O)C[C@H](O)C=Cc1c(C2CC2)nc2ccccc2c1-c1ccc(F)cc1 | inactive | inactive
COc1cc(N2CCC(C(N)=O)CC2)ccc1Nc1nc(N)c(Cl)c(Nc2ccccc2S(=O)(=O)C(C)C)n1 | inactive | inactive
COC(=O)C=CC(=O)OC | inactive | inactive
C[C@H](NCc1ccc(OCc2cccc(F)c2)cc1)C(N)=O | inactive | inactive
N#Cc1ccc(COC[C@H]2O[C@@H](n3c(NCc4ccc(Cl)c(Cl)c4)nc4c(N)ncnc43)[C@@H](O)[C@@H]2O)cc1 | inactive | inactive
CC(=CC(=O)Nc1ccccc1C(=O)O)c1ccc2ccccc2c1 | inactive | inactive
COc1cc([C@@H]2c3cc4c(cc3[C@@H](O[C@@H]3O[C@@H]5CO[C@@H](c6cccs6)O[C@@H]5[C@H](O)[C@@H]3O)[C@H]3COC(=O)[C@H]23)OCO4)cc(OC)c1O | inactive | inactive
C[C@H](NC(=O)C(C#N)=Cc1cccc(Br)n1)c1ccccc1 | inactive | inactive
CNC(=O)c1ccc(Nc2cc(Nc3ccccc3S(=O)(=O)C(C)C)c3cc[nH]c3n2)nc1 | inactive | inactive
C=C1C[C@@]2(O)O[C@@]3(C[C@H]2C(C)C)[C@H](C)CC[C@H]13 | inactive | inactive
Cc1cc(-c2nnc3n2CCCCC3)c(C)n1-c1ccccc1 | inactive | inactive
N#CC(=C(N)Sc1ccc(N)cc1)c1ccccc1C(F)(F)F | inactive | inactive
CC(C)c1cc(C(C)C)c(CC(=O)NS(=O)(=O)Oc2c(C(C)C)cccc2C(C)C)c(C(C)C)c1 | inactive | inactive

SMILES | Potency [1] | outcome [2]
CS[C@H]1SC[C@@H]2C(=O)N(C)[C@H](C(C)C)C(=O)OC[C@H](NC(=O)c3cnc4ccccc4n3)C(=O)N[C@H](C)C(=O)N(C)[C@@H]1C(=O)N(C)[C@H](C(C)C)C(=O)OC[C@H](NC(=O)c1cnc3ccccc3n1)C(=O)N[C@H](C)C(=O)N2C | inactive | inactive
CC(=O)O[C@H]1C[C@@H]2CC[C@H]3[C@H]4C[C@H]([N+]5(C)CCCCC5)[C@@H](OC(C)=O)[C@@]4(C)CC[C@@H]3[C@@]2(C)C[C@H]1N1CCCCC1 | inactive | inactive
O=C(C=CC#Cc1cccc(NS(=O)(=O)c2ccccc2)c1)NO | inactive | inactive
C=CC(=O)Nc1cc(NC(=O)c2ccc(C)c(NC(=O)c3ccno3)c2)cc(C(F)(F)F)c1 | inactive | inactive
O=C(O)[C@H](CC(=O)N1C[C@@H]2CCCC[C@H]2C1)Cc1ccccc1 | inactive | inactive
O=C(C=CC=Cc1ccc2c(c1)OCO2)N1CCCCC1 | inactive | inactive
C[C@@H](Oc1ccc2[nH]nc(C=Cc3cnn(CCO)c3)c2c1)c1c(Cl)cncc1Cl | inactive | inactive
C=CCNc1c(O)cc2c(O)c1C[C@@H](C)C[C@H](OC)[C@@H](O)[C@@H](C)C=C(C)[C@H](OC(N)=O)[C@@H](OC)C=CC=C(C)C(=O)N2 | inactive | inactive
CN[C@H]1[C@@H](O)[C@@H]2O[C@@H]3O[C@H](C)CC(=O)[C@]3(O)O[C@@H]2[C@@H](NC)[C@H]1O | inactive | inactive
C[C@H](NCc1ccc2c(c1)nc(NC(=O)c1ccc(-c3cn[nH]c3)s1)n2CCc1ccccc1)C(C)(C)C | inactive | inactive
CC(C)(O)Cn1c(NC(=O)c2ccc(-c3cn[nH]c3)s2)nc2cc(CN3CCOCC3)ccc21 | inactive | inactive
CCOC(=O)N1CCN([N+]([O-])=NOc2ccc([N+](=O)[O-])cc2[N+](=O)[O-])CC1 | inactive | inactive
CCCNC(=O)[C@H]1O[C@H]1C(=O)N[C@H](C(=O)N1CCC[C@@H]1C(=O)OC)C(C)CC (some centres undefined) | inactive | inactive
NC[C@H]1O[C@H](O[C@H]2[C@@H](O)[C@@H](O[C@H]3O[C@H](CO)[C@@H](O)[C@H](N)[C@@H]3O)[C@H](N)C[C@@H]2N)[C@H](N)C[C@H]1O | inactive | inactive
CC[C@H](CC[C@@H](C)[C@H]1CC[C@H]2[C@@H]3CC=C4C[C@@H](O)CC[C@]4(C)[C@@H]3CC[C@]12C)C(C)C | inactive | inactive
C=CC1=C(C(=O)O)N2C(=O)[C@@H](NC(=O)C(=NO)c3csc(N)n3)[C@H]2SC1 | inactive | inactive
